# Data taken from PubChem BioAssay (NCATS).
# Inconclusive results are not listed. Entries that show only a call come without a potency. Values without a mark were called inactive. Calls of active or inactive are those of the source. Calls come from the whole dose curve; as a rule, active = well fitted curve in the direction sought with a large enough effect; inconclusive = small, poorly fitted or top-dose-only effect, or another doubt; inactive = no such curve, though single readings can be large; an effect the other way counts as inactive or inconclusive.
# Key:
# [1] = test system: Zika virus NS2B-NS3 protease; experiment: Primary screen GU AMC qHTS for Zika virus inhibitors (AID 1347154); note: nearly all actives have a fitted effect of over 70% in size
# Method in brief: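 Fluorogenic AMC-substrate cleavage by noncovalent NS2B-NS3 protease complex (25 nM, pH 8.0 Tris buffer with Tween 20) followed for 15 minutes at room temperature (~20% conversion). Percent inhibition from ex340/em450 signal change, fitted by 4-parameter Hill equation.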
# [2] = Confirmatory screen GU Rhodamine qHTS for Zika virus inhibitors qHTS (AID 1347157); note: potency is the fitted concentration of half-maximal effect; nearly all actives have a fitted effect of over 70% in size
# Method in brief: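 In dose–response format, inhibition of unlinked protease (25 nM) was measured with 1.5 microM bis-peptide Rhodamine110 substrate. Aprotinin served as the intraplate control.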
# [3] = ZIKV-mCherry secondary qHTS for Zika virus inhibitors (AID 1347158); settings: Vero cells, ZIKV-mCherry infection imaging, 48-72 h; note: potency is the fitted concentration of half-maximal effect
# Method in brief: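 Vero cells, 5,000/well, plated overnight at 37 °C, then compound added and infected with recombinant ZIKV-mCherry at MOI 1 for 48-72 h. PFA-fixed, Hoechst nuclear stain, high-content imaging; cells with mCherry intensity above 450 RFU scored infected, reported as percent infection.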
# [4] = Confirmatory screen NINDS Rhodamine qHTS for Zika virus inhibitors (AID 1347161); note: potency is the fitted concentration of half-maximal effect; nearly all actives have a fitted effect of over 60% in size
# Method in brief: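 Aprotinin served as in-plate control. Conditions: 25 nM linked NS2B-NS3, pH 8.0 Tris buffer, titrated compounds, 15 min preincubation and 15 min reaction with 1.5 microM Rhod110 substrate at room temperature.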
# [5] = test system: Zika virus NS2B-NS3 protease (linked); experiment: 384 well plate NINDS AMC confirmatory qHTS for Zika virus inhibitors (AID 1347163); settings: Recombinant NS2B-NS3 protease, Ac-VKTGKR-AMC fluorescence; note: potency is the fitted concentration of half-maximal effect; nearly all actives have a fitted effect of over 50% in size
# Method in brief: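 Linked protease 5/30/60 nM final; cpds up to 1 mM final, ~15 min preinc. Substrate Ac-VKTGKR-AMC 30 microM final. RT, dark, 25 min; FI ex 355/em 460; normalized to no-enzyme/no-inhibitor ctrls.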
# [6] = test system: Zika virus NS2B-NS3 protease (linked construct); experiment: 384 well plate NINDS Rhodamine confirmatory qHTS for Zika virus inhibitors (AID 1347164); note: potency is the fitted concentration of half-maximal effect; nearly all actives have a fitted effect of over 65% in size
# Method in brief: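 Cleavage of Ac-LKRR-Rhodamine 110 (10 microM final) by linked protease (final 5, 30 or 60 nM) was followed as fluorescence at 485/538 nm after 25 min, room temperature, dark. Compounds preincubated ~15 min.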
# [7] = biological target: Lysine-specific demethylase 5B (Homo sapiens) (UniProt Q9UGL1); experiment: Optimization screen for KDM5B Histone Demethylases FDH coupled qHTS against the LOPAC library (AID 1347166)
# Chain of Lysine-specific demethylase 5B (Homo sapiens) (Q9UGL1 whole entry, looked up): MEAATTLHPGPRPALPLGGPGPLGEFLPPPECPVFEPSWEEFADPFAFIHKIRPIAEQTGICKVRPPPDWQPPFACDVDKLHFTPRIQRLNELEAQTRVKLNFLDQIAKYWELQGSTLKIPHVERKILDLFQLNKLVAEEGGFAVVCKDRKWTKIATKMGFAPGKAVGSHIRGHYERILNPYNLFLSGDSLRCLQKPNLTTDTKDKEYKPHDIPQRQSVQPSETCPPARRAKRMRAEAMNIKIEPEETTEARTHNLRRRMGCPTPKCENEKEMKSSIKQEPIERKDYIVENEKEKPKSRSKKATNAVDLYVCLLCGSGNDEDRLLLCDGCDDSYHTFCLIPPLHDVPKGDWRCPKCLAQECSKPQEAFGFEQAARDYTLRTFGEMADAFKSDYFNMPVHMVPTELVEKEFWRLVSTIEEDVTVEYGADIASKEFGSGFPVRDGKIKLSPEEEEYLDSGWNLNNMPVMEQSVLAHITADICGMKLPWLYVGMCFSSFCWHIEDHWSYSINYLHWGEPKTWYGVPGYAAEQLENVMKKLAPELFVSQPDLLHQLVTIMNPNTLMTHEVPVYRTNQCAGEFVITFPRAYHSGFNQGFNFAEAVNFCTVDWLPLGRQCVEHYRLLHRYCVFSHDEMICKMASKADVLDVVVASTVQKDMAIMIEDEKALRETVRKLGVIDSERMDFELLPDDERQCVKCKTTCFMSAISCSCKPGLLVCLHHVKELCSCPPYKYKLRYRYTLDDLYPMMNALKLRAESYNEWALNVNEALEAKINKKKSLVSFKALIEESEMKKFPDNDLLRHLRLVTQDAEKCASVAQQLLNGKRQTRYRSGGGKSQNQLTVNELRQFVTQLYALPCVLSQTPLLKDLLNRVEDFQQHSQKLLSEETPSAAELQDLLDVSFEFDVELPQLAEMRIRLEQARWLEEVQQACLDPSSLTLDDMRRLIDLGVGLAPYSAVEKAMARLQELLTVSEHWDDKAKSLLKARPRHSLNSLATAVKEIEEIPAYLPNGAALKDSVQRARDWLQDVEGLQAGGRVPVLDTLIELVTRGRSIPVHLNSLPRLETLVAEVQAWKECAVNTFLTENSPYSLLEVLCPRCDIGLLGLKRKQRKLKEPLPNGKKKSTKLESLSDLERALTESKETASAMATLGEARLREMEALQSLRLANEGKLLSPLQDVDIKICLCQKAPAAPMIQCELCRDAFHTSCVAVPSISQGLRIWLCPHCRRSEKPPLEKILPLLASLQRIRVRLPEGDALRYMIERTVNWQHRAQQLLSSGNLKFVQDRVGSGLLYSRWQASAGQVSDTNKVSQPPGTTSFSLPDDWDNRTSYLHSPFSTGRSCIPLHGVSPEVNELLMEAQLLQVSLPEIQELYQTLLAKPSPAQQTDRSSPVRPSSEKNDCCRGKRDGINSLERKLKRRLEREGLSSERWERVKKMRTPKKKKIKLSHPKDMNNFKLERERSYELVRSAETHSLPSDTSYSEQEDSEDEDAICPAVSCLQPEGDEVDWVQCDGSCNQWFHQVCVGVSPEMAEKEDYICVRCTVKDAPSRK
# Method in brief: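 KDM5BDeltaAP (200nM final) preincubated 10 min with compound, then 12.5uM H3K4Me3, 25uM a-ketoglutarate, ascorbate, Fe(II), NAD+ and FDH added; 50mM HEPES pH 7.5, 0.01% Tween-20. NADH fluorescence (340/450 nm) change over 30 min, room temperature.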
# [8] = test system: Zika virus NS2B-NS3 protease (unlinked complex); experiment: Primary screen GU Rhodamine qHTS for Zika virus inhibitors: Unlinked NS2B-NS3 protease assay (AID 1347159); note: nearly all actives have a fitted effect of over 60% in size; note: potency is the fitted concentration of half-maximal effect
# Method in brief: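 A qHTS format was used, with compound concentrations ranging up to 114 microM. Each compound was preincubated with 25 nM NS2B-NS3 protease, and the substrate was then added at 1.5 microM. Curves were fitted with a 4-parameter Hill model.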
# [9] = test system: Zika virus NS2B-NS3 protease (linked construct); experiment: Primary screen NINDS Rhodamine qHTS for Zika virus inhibitors (AID 1347160); note: nearly all actives have a fitted effect of over 55% in size
# Method in brief: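 Kinetic fluorescence (Ex 480 nm, Em 540 nm) over 15 min with 1.5 microM Rhodamine110 peptide and 25 nM linked protease.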
# [10] = Tertiary RLuc qRT-PCR qHTS assay for Zika virus inhibitors (AID 1347169); note: top concentration of the series differs between compounds; nearly all actives have a fitted effect of over 55% in size
# Method in brief: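 Inhibition of ZIKV-RLuc replication in Vero cells, read as Renilla luminescence 1-1.5 hrs after live-cell substrate addition, following 48-72 hrs infection at MOI 1-2 in presence of compound.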
smiles,measurement,setting,value
CC(=O)c1c(O)c(C)c(O)c(Cc2c(O)c3c(c(C(=O)/C=C/c4ccccc4)c2O)OC(C)(C)C=C3)c1O,Potency,[1],inactive
same,Potency,[2],5.62 µM (active)
same,Potency,[3],3.55 µM (active)
same,Potency,[4],17.8 µM (active)
same,Potency,[5],63.1 µM (active)
same,Potency,[6],31.6 µM (active)
Nc1ccc(CCN2CCN(c3cccc(C(F)(F)F)c3)CC2)cc1,Potency,[1],inactive
same,Potency,[7],inactive
CC1=C2C(=O)C3[C@@H](CC=C4C[C@@H](O)CC[C@@]43C)[C@@H]2CC[C@]12O[C@@H]1C[C@H](C)CN[C@H]1[C@H]2C (some centres undefined),Potency,[8],inactive
same,Potency,[9],inactive
COC(=O)N1CCN(C(=O)Cc2ccc(Cl)c(Cl)c2)C(CN2CCCC2)C1 (centres undefined),Potency,[1],inactive
same,Potency,[7],inactive
N[C@@H](Cn1oc(=O)[nH]c1=O)C(=O)O,Potency,[1],inactive
same,Potency,[7],inactive
CCCN(CCC)C1CCc2cccc(O)c2C1 (centres undefined),Potency,[1],inactive
same,Potency,[7],inactive
C=C1[C@@H]2CC[C@@]3(C)[C@H](c4ccoc4)OC(=O)C[C@]13O[C@H]1CC(=O)C(C)(C)[C@H](C(OC(C)=O)C(=O)OC)[C@]12C (some centres undefined),Potency,[8],inactive
same,Potency,[9],inactive
CC[C@H]1CN2CC[C@H]1C[C@H]2[C@H](O)c1ccnc2ccc(OC)cc12,Potency,[8],inactive
COc1c(C(C)C)cc2c(c1O)[C@@]1(C(=O)O)CCCC(C)(C)C1CC2 (some centres undefined),Potency,[2],6.85 µM (active)
same,Potency,[8],6.31 µM (active)
same,Potency,[9],inactive
same,Potency,[4],9.67 µM (active)
same,Potency,[10],inactive
CN1C(=O)c2ccccc2NC(=O)[C@]12O[C@@H]2c1ccccc1,Potency,[8],inactive
same,Potency,[9],inactive
COc1cc(C)[nH]c(=O)c1CNC(=O)c1c(C)n([C@H](C)C2CCOCC2)c2ccccc12,Potency,[8],inactive
same,Potency,[9],inactive
COC(=O)C1(C)CCC(O)C2(C)c3cc(O)c(C(C)C)cc3C(O)C(OC(C)=O)C12 (centres undefined),Potency,[2],24.2 µM (active)
same,Potency,[8],inactive
same,Potency,[4],27.1 µM (active)
same,Potency,[10],inactive
CC(C)[C@@H](CN1CC[C@@](C)(c2cccc(O)c2)[C@@H](C)C1)NC(=O)[C@H]1Cc2ccc(O)cc2CN1,Potency,[8],inactive
same,Potency,[9],inactive
NC(C(=O)O)c1cc(=O)[nH]o1 (centres undefined),Potency,[1],inactive
same,Potency,[7],inactive
CN(C)CCc1c[nH]c2ccc(CN3CCN(C)S3(=O)=O)cc12,Potency,[8],inactive
same,Potency,[9],inactive
C[N+]1(C)CCN(c2ccccc2)CC1,Potency,[1],inactive
same,Potency,[7],inactive
COC1CC(O[C@H]2CC[C@]3(C=O)C4CC[C@]5(C)[C@@H](C6=CC(=O)OC6)CC[C@]5(O)[C@@H]4CC[C@]3(O)C2)OC(C)C1O[C@@H]1O[C@H](CO)[C@@H](O)[C@H](O)[C@H]1O (some centres undefined),Potency,[8],inactive
same,Potency,[9],inactive
C=C[C@H]1CN2CC[C@H]1C[C@@H]2[C@@H](O)c1ccnc2ccccc12,Potency,[8],inactive
same,Potency,[9],inactive
